Assay outcomes: PubChem BioAssay, National Center for Advancing Translational Sciences (NCATS)
The list is not random: actives were taken first. Their share in the collection is about 2.4%.
D2 ag-1 – D2 dopamine receptor (human) agonism. HEK293 T-REx D2 cells, calcium flux agonist mode. activation, % at 2 µM. actives 0.53% (n = 340,000);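 active means activation over 3 SD above normal in the single-dose calcium agonist read, cut at about 30% in these data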; further: 0% is about no effect
Target sequence (P14416 whole entry, looked up): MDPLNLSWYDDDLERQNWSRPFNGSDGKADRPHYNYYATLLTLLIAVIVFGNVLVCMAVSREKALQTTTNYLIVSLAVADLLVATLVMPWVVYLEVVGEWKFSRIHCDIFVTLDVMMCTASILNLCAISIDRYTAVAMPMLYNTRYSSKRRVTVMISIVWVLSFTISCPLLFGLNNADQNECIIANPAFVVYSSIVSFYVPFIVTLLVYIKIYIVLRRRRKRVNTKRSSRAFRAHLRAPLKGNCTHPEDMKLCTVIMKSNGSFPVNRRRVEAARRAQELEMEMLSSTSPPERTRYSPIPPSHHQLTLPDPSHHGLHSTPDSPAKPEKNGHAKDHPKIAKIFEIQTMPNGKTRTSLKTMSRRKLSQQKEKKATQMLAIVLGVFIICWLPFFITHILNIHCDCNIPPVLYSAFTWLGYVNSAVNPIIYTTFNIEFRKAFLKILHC
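Tetracycline-induced HEK293 T-REx cells with force-coupled D2 receptor, plated overnight at 30 C, loaded with no-wash calcium dye. After a 10 s baseline, compound was pin-added and calcium flux read kinetically for 180 s; calcium rises flagged agonists.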
D2 PAM-1 – positive allosteric modulators of human D2 dopamine receptor. P14416. HEK293 T-REx D2, calcium flux, EC20 dopamine potentiation. potentiation, % at 10 µM. actives 0.34% (n = 340,000);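 active means potentiation over 3 SD above the plate norm, cut at about 30% in these data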; further: 0% is about no effect
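Calcium flux readout, no-wash dye, 1 read/s. Inducible HEK293 Trex D2 line, overnight 30 C. Compound alone 180 s (agonist flags), then EC20 dopamine, another 180 s to score potentiation.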
D2 PAM-2 – human D2 receptor positive allosteric modulation; P14416; DiscoveRx D2 beta-arrestin cells, luminescence, 90 min; 100% = 57 uM dopamine signal; potentiation, % (concentration not given with the values); actives 0.23% (n = 360,000); in the data active means potentiation above about 50%; inconclusive means mostly about 30% to 49%
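PathHunter beta-arrestin assay in DiscoveRx D2 cells. Compounds were added with an EC20 of dopamine (50 nM final) for 90 min at 37 deg C. Luminescence was read 1 h after detection reagent, with 57 uM dopamine as the EC100 control.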
D2 antag – antagonizes the human D2 dopamine receptor; P14416; HEK293 TREx D2 cells, calcium flux, dopamine EC80; inhibition, % at 10 µM; actives 2% (n = 340,000); in the data active means inhibition above about 30%; inactive means below that, where a call was filed; further: 0% is about no effect
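Calcium flux kinetic readout in an inducible HEK293 TREx D2 line plated overnight at 30 C. After 180 s compound exposure, an EC80 dopamine challenge follows with another 180 s kinetic read to detect antagonism.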
D2 ag-2 – agonists of human D2 dopamine receptor (beta-arrestin); P14416; DiscoveRx PathHunter D2 beta-arrestin, luminescence, 90 min; 100% = 57 uM dopamine signal; activation, % (concentration not given with the values); actives 0.084% (n = 360,000); AID 624465; in the data active means activation above about 40%; inconclusive means between about 15% and that limit
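DiscoveRx PathHunter D2 beta-arrestin cells (2,100/well) attached overnight, then compound-stimulated 90 min at 37 C in HBSS/10 mM HEPES/0.1% Tween-20 buffer; beta-galactosidase complementation read by luminescence after 1 h at ambient temperature. Dopamine 57 uM final (EC100) as control.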
An asterisk follows results filed as active; u = inconclusive; x = not tested or not shown.

SMILES | D2 ag-1 | D2 PAM-1 | D2 PAM-2 | D2 antag | D2 ag-2
O=C(NC1CCSC1=O)c1cccc(C(=O)NC2CCSC2=O)c1 (configuration not stated) | 1 | -4 | -23 | 42* | -2
COc1ccc(-c2[nH]nc3oc(=O)cc(C)c23)cc1 | 0 | 28 | -7 | 33* | -2
Cc1ccccc1CN1CCN(CC2CC3C=CC2C3)CC1 (configuration not stated) | -1 | -24 | -29 | 19 | -3
COc1cccc(-c2ccc(-c3noc(-c4ccccc4F)n3)c(OC)n2)c1 | 1 | -22 | -13 | 40* | -3
CCOc1ccc(NS(=O)(=O)c2cc(NC(=O)CCS(=O)(=O)c3ccc(C)cc3)ccc2OC)cc1 | 0 | -17 | -29 | 33* | 0
CCOC(=O)c1ccccc1NC(=O)COC(=O)CC(C)(C)CC1=NS(=O)(=O)c2ccccc2N1 | 0 | 3 | x | x | x
N#C/C(=C\c1c(N2CCOCC2)nc2ccccn2c1=O)C(=O)NC1CCS(=O)(=O)C1 (configuration not stated) | -1 | 12 | -9 | 38* | -3
O=C(O)c1cccc(NC2=C(Cl)C(=O)c3ccccc3C2=O)c1 | x | -3 | 1 | x | 41*
Cc1cc(NC(=O)CS(=O)(=O)c2ccc(Cl)cc2)no1 | 0 | 44* | -7 | 2 | -2
CCOc1ccccc1N1CCN(Cc2cc3c(cc2[N+](=O)[O-])OCO3)CC1 | 1 | -15 | -25 | 60* | 0
Cc1ccc(Nc2nnc(SC(C)C(=O)NCC3CCCO3)s2)cc1C (configuration not stated) | -1 | -10 | -17 | -14 | 0
COc1ccc(/C=C/C(=O)O/N=C(\N)c2ccccc2)cc1OC | 0 | -1 | 52* | -1 | 14
CC12CN3CC(c4ccccc4)(CN(C1)C3c1ccc(Cl)cc1)C2=O (configuration not stated) | 1 | 17 | x | x | x
COC(=O)C1(C(F)(F)F)N=C(C(F)(F)F)Nc2ccc(Cl)cc21 (configuration not stated) | x | x | -10 | x | 2
CC(Sc1nc(-c2ccccc2)cc(C(F)(F)F)n1)C(=O)O (configuration not stated) | -1 | 18 | -5 | 4 | -3
O=C1CN2C(=N1)N(Cc1ccccc1)c1ccccc12 | 1 | -13 | 6 | 71* | 0
Cc1nc2c(c(C)c1CCC(=O)Nc1ccc(F)cc1)c(=O)n(C)c(=O)n2C | -1 | 17 | x | x | x
CCOc1ccccc1-n1c(SCC(=O)NC)nnc1-c1ccco1 | 0 | 10 | -3 | -2 | 0
NC1=NC2(CCN(Cc3ccccc3)CC2)n2c(nc3ccccc32)N1 | -1 | -32 | -16 | 43* | -2
Cc1cccnc1NC(=O)CSc1nnc(Cc2ccccc2)o1 | 0 | -4 | -5 | 44* | -1
Cn1c(=O)[nH]c(=O)c2c1nc(CN1CCN(c3ccc(F)cc3)CC1)n2CCCc1ccccc1 | 0 | -3 | -16 | -10 | 0
O=c1nc2ccccc2c2n1CC(CN1CCN(c3ccc(F)cc3)CC1)N2 (configuration not stated) | 3 | 12 | -8 | -13 | -3
CCC(OC(=O)c1ccco1)C(=O)NCc1ccc(C)cc1 (configuration not stated) | 1 | -25 | 2 | 66* | -2
Cc1c(C(=O)O)sc2ncnc(N3CCCCC3C)c12 (configuration not stated) | 0 | 33* | -14 | -1 | 0
CCC(C)C(NC(N)=O)C(=O)NC1CCC(C)CC1 (configuration not stated) | 2 | 14 | x | 33* | x
SMILES | D2 ag-1 | D2 PAM-1 | D2 PAM-2 | D2 antag | D2 ag-2
Cc1ccc(CNC(=O)c2nc(-c3ccc(Cl)cc3)n3c2CCCCC3)cc1 | -1 | 3 | x | x | x
Cc1ccc2nc(NC(=O)CSc3nc4c(c(=O)n3C)SC(C)C4)sc2c1 (configuration not stated) | 0 | 32* | 17 | -3 | 4
CC12CN3CC(C)(CN(C1)C3c1ccc(Br)cc1O)C2 (configuration not stated) | 1 | -22 | -13 | 36* | -3
Cc1cccc(C(=O)OCC(=O)N2CCCCCC2)c1 | 0 | 11 | -16 | 31* | 0
CCOc1ccccc1NC(=O)Cn1c(=O)n(-c2ccc(Cl)cc2)c(=O)c2oc3ccccc3c21 | x | -7 | x | x | x
O=c1c2oc3ccccc3c2n(Cc2cccc(F)c2)c(=O)n1Cc1ccco1 | 0 | 2 | x | x | x
COc1cccc(CN2C(=O)C(C)N(C(=O)c3ccccc3)c3ccccc32)c1 (configuration not stated) | 2 | 31* | -1 | -21 | -6
COc1ccc(NC(=O)c2cc3c(=O)n(Cc4ccco4)ccc3nc2C)cc1 | 0 | -15 | x | x | x
